VACV mCherry inh: inhibitors of vaccinia virus infection (mCherry reporter signal); Potency, µM (highest dose often 36.5 µM), most hits filed as inhibitors; Vaccinia virus mCherry reporter infection, fluorescence; 310,000 tested, 0.63% active; AID 720579; calls by dose curve; tested in A549 cells; further: nearly all actives have a fitted effect of over 35% in size
FMDV inh: antivirals against foot and mouth disease virus; AID 1159524; FMDV antiviral cell-based qHTS; Potency, µM (series often up to 57.9 µM), usual class: inhibitors; 410,000 tested, 1.2% active; calls by dose curve; tested in HEK293T cells; further: read-out not given here; nearly all actives have a fitted effect of over 45% in size
MARV entry inh: inhibitors of Marburg virus binding or cell entry. Marburg virus pseudotyped entry inhibition, cell reporter. Potency, µM (series often up to 37.8 µM), most hits filed as inhibitors. AID 540276. 300,000 tested, 1.8% active; calls by dose curve; tested in HEK293 cells
Lassa entry inh: inhibitors of Lassa virus binding or cell entry | Potency, µM (top dose mostly 37.9 µM), usual class: inhibitors | 300,000 tested, 1.2% active | Lassa virus pseudotype entry inhibition, cell reporter; calls by dose curve; tested in HEK293 cells; further: nearly all actives have a fitted effect of over 50% in size
HCMV antiviral: human cytomegalovirus inhibition. AID 1259415. 410,000 tested, 4.5% active. HFF cells, HCMV-luciferase reporter, 72 h; active compounds read low. activity change, negative = inhibition, % at 57.5 µM; in the data active means activity change below about -60%; inconclusive means no clear call, values can overlap the other calls; inactive means above about -39%
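Human foreskin fibroblasts infected with luciferase-reporter HCMV at MOI 1 PFU/cell, compounds at two doses. Luciferase measured 72 h post infection; normalized to buffer-only basal and Salinomycin (10uM) controls.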
Vaccinia Venus: vaccinia inhibition (Venus reporter) | Vaccinia virus Venus reporter expression, fluorescence | 330,000 tested, 0.46% active | Potency, µM (doses to about 36.5 µM), actives largely listed as inhibitors; calls by dose curve; tested in A549 cells; further: nearly all actives have a fitted effect of over 30% in size
Large screens that a line does not name were inactive. An excerpt weighted towards active compounds, which were near 6.5% of everything screened.

C=CCCC(=O)N1C[C@H]2CON(C)[C@H]2C[C@H]1c1ccccc1Br	none (no result: MARV entry inh, Lassa entry inh)
CN1OC(C)(CC(=O)NCc2ccccc2F)N=C1c1ccccc1Cl (centres undefined)	none (no result: VACV mCherry inh, FMDV inh, MARV entry inh, Lassa entry inh, Vaccinia Venus)
CCOC(=O)C(CC)Sc1ccc2nnc(CCNS(=O)(=O)c3ccccc3)n2n1 (centres undefined)	HCMV antiviral -103
Cc1ccc2ncc(C(=O)c3ccc(C)c(C)c3)c(S(=O)(=O)c3ccccc3)c2c1	MARV entry inh inconclusive, HCMV antiviral -92.2 (no result: Lassa entry inh)
Cc1nn(Cc2c(F)c(F)c(F)c(F)c2F)c(C)c1NC(=O)c1cccc(COc2ccc(Cl)cc2)c1	MARV entry inh inconclusive
COc1ccc(-c2csc3nc(C)n(-n4cccc4)c(=O)c23)cc1	Lassa entry inh inconclusive, HCMV antiviral -62 (no result: VACV mCherry inh)
COc1ccc2c(c1)C(NC(C)=O)CCc1cc(OC)c(OC)c(OC)c1-2 (centres undefined)	MARV entry inh inconclusive, Lassa entry inh inconclusive, HCMV antiviral -67, Vaccinia Venus inconclusive
COc1cc(S(=O)(=O)NCCc2c(C)[nH]c3ccc(C)cc23)ccc1Br	Lassa entry inh inconclusive (no result: MARV entry inh)
CCOc1ccc(NCc2cccn2-c2nnc(N3CCC(C(=O)NCCOC)CC3)s2)cc1	MARV entry inh inconclusive (no result: Lassa entry inh)
COc1c(C=O)c2c(c(OC)c1OC)-c1ccc(OC)c(=O)cc1C(NC(C)=O)CC2 (centres undefined)	VACV mCherry inh inconclusive, Lassa entry inh inconclusive, HCMV antiviral -68, Vaccinia Venus inconclusive
Cc1nn(-c2ccccc2)c(C)c1-c1nnc(-c2c(C)nn(-c3ccccc3)c2C)o1	FMDV inh 31.6µM, MARV entry inh inconclusive, Lassa entry inh inconclusive
CNC(=O)c1c(NC(=O)c2ccc(S(=O)(=O)N3CCCCC3C)cc2)sc2c1CCC2 (centres undefined)	none (no result: MARV entry inh)
COCc1ccc(CN2Cc3cc(Cl)ccc3OC(C)C2)o1 (centres undefined)	none (no result: MARV entry inh, Lassa entry inh, HCMV antiviral)
Cc1c(CC(=O)NCc2ccc(F)cc2)c(=O)oc2cc(O)c(Cl)cc12	HCMV antiviral inconclusive
COc1cccc(C(=O)Oc2c(CN3CCOCC3)cc(Cl)c3cccnc23)c1	FMDV inh inconclusive, MARV entry inh 8.2µM, Lassa entry inh inconclusive, HCMV antiviral -78 (no result: VACV mCherry inh, Vaccinia Venus)
CCC(=O)C1=C(c2cccc(OC)c2)N(C(=O)CC)n2c(nnc2C2CCCCC2)S1	Lassa entry inh inconclusive, HCMV antiviral -92, Vaccinia Venus inconclusive (no result: MARV entry inh)
CCCCn1c(O)c(C(CC)=Nc2ccc(C(=O)O)cc2)c(=O)[nH]c1=O	none
Cn1c(=O)oc2cc(S(=O)(=O)N3CCCC(C(=O)NC4CCCc5ccccc54)C3)ccc21 (centres undefined)	VACV mCherry inh inconclusive, HCMV antiviral -90, Vaccinia Venus inconclusive (no result: MARV entry inh, Lassa entry inh)
COCCn1c(SCC(=O)Nc2cccc(C)c2C)nc2c(oc3ccccc32)c1=O	none (no result: Lassa entry inh)
Cc1cc(/C=C2/C(=O)NN(c3ccccc3)C2=O)c(C)n1-c1cccc(O)c1	FMDV inh 45µM, MARV entry inh inconclusive, Lassa entry inh 4µM, HCMV antiviral inconclusive
O=c1c(S(=O)(=O)c2ccccc2)cn(Cc2ccccc2)c2cc(N3CCOCC3)c(F)cc12	Lassa entry inh inconclusive (no result: MARV entry inh)
COc1ccc(OC)c(NC(=O)N2CCC3(CC2)Oc2ccccc2C(=O)N3Cc2ccccc2F)c1	MARV entry inh inconclusive (no result: Lassa entry inh)
C=CCOC(=O)N[C@@H](c1coc2ccccc2c1=O)[C@@H](C)C=CCC(=O)OC	none (no result: VACV mCherry inh, FMDV inh, Lassa entry inh, HCMV antiviral, Vaccinia Venus)
CN(CCO)C(=O)c1cn(C2CCN(Cc3ccc4ccccc4c3)CC2)nn1	none (no result: MARV entry inh, Lassa entry inh, HCMV antiviral)
CC(C)c1ccc(CN(C(=O)C2COc3ccccc3O2)C2CCS(=O)(=O)C2)cc1 (centres undefined)	MARV entry inh inconclusive, HCMV antiviral -94 (no result: VACV mCherry inh, Vaccinia Venus)
O=C1C=CC2C3C(=O)N(c4ccccc4)C(=O)C3C1N2Cc1ccccc1 (centres undefined)	VACV mCherry inh 28µM, FMDV inh 10µM, MARV entry inh inconclusive, Lassa entry inh 25µM, HCMV antiviral -78, Vaccinia Venus inconclusive
CC(C)C(NS(=O)(=O)c1cccc2nsnc12)C(=O)Nc1nc2ccc(Cl)cc2s1 (centres undefined)	FMDV inh inconclusive, Vaccinia Venus inconclusive (no result: Lassa entry inh)
COc1ccc(CCNC(=S)NC2CCN(Cc3ccccc3)CC2)cc1	VACV mCherry inh inconclusive, MARV entry inh inconclusive, HCMV antiviral -71.8
CC(C)n1c(SCC(=O)Nc2nc3ccccc3s2)nc2c1c(=O)n(C)c(=O)n2C	FMDV inh 22µM, MARV entry inh inconclusive
Cc1ccc(N2C(=O)c3ccccc3C2O)nc1 (centres undefined)	MARV entry inh 2.1µM, Lassa entry inh 3.7µM (no result: VACV mCherry inh, FMDV inh, HCMV antiviral, Vaccinia Venus)
CCOc1ccc(NC(=O)Cn2nc(Cc3ccncc3)c3ccccc3c2=O)cc1	MARV entry inh inconclusive
CC(/C=N\NC(=O)Cn1c(C)nc2ccccc21)=C\c1ccccc1	FMDV inh inconclusive, MARV entry inh inconclusive, HCMV antiviral -85.8
COc1cc(NC(=O)Cn2cc(C(=O)c3ccc(F)cc3)c(=O)c3ccc(C)nc32)cc(OC)c1	FMDV inh inconclusive, HCMV antiviral inconclusive (no result: MARV entry inh)
